LGR2 antag = inhibitors of bursicon-induced LGR2 CRE-luciferase signal, primary screen, cell-based, HEK293, CRE-luciferase reporter, bursicon stimulation | Drosophila bursicon receptor LGR2 (rickets) | bursicon-stimulated, 4 h | inhibition, % at 9.99 µM | 0.35% of 380,000 active | AID 720647, 2013;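 active means drop in luminescence signal, shown as inhibition above about 50% in the replicate tests, limit read from the data, passing the limit was not always enough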;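 further: agonist challenge used bursicon conditioned medium at about half maximal strength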
TRPM1 prom inh = inhibitors of MITF-dependent TRPM1 promoter reporter, primary screen, cell-based, SK-MEL-5, single point, luciferase; AID 488899, 2010; 0.83% of 330,000 active; SK-MEL-5 TRPM1 promoter luciferase, 24 h; inhibition, % at 12.5 µM;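 active means mean inhibition across replicates of 60% or more, whatever share of single replicates reaches that level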
LMP1 NFkB inh = EBV LMP1-driven NF-kappaB luciferase reporter inhibitors, primary screen, cell-based, luminescence, single point; LMP1-induced NF-kappaB luciferase reporter cells; inhibition, % at 12.5 µM; 0.69% of 350,000 active; in the data active means inhibition above about 41%;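 further: 0% = neutral control wells and 100% = reference inhibitor control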
TWEAK-Fn14 inh = inhibitors of TWEAK-Fn14 signaling, primary screen, luciferase reporter cells, uHTS; TWEAK-stimulated Fn14 reporter cells, luciferase luminescence, 8 h; inhibition, % at 10 µM; 2% of 360,000 active; AID 1159606, 2016; in the data active means inhibition above about 50%
MITF TRPM1 HTS = activators of MITF-driven TRPM1 promoter reporter, primary screen, cell-based, SK-MEL-5, luciferase, single point; SK-MEL-5 TRPM1-promoter luciferase, 24 h; % of positive control, neutral wells = 0; 0.75% of 300,000 active; AID 588334, 2011; activation, % at 12.5 µM;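 active means mean activation of at least 80% with every replicate also reaching 80%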;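 further: 0% = neutral control wells and 100% = parthenolide positive control wells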
TROY NFkB inh = inhibitors of TROY-driven NF-kB signaling, primary screen, Q293 LMP1-TROYcd cells, NF-kB luciferase, uHTS; Q293 LMP1-TROYcd NF-kB luciferase reporter, 4 h; inhibition, % at 10 µM; AID 1347056, 2019; 0.98% of 360,000 active;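 active means compounds whose plate-normalised and pattern-corrected inhibition of the luciferase reporter signal at the single screening dose is 50% or more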
* hit, by the source's call. The list is not random: actives were taken first. Their share in the collection is about 3%.

For Cc1ccc(S(=O)(=O)Nc2ccc3c(c2)C(=O)N([C@H](C)CO)C[C@@H](C)[C@@H](CN(C)Cc2ccncc2)OCCCC[C@H](C)O3)cc1 the results were LGR2 antag -5.
Screening O=C(O)c1ccc(-c2ccc(-c3ccccc3)cc2)s1 returned TRPM1 prom inh 81*, LMP1 NFkB inh 2, TWEAK-Fn14 inh 43, MITF TRPM1 HTS -81 and TROY NFkB inh -28.
For O=C(NCC1CCCCC1)[C@H]1[C@H](CO)[C@H]2Cn3c(ccc(-c4ccccc4F)c3=O)[C@@H]1N2 the results were LGR2 antag -2.
Screening C[C@@H]1CN([C@H](C)CO)C(=O)Cc2cc(NC(=O)Nc3cccc4ccccc34)ccc2O[C@@H]1CN(C)Cc1ccc2c(c1)OCO2 returned LGR2 antag 8.
Screening COc1ccc(C#Cc2ccc3c(=O)c4ccccc4n(C)c3c2)cc1 returned TRPM1 prom inh -19, LMP1 NFkB inh -16 and MITF TRPM1 HTS 22.
For COc1ccc(C#Cc2ccc3c(c2)[C@H]2[C@H](CCN2C(=O)CC2CC2)[C@H](CO)N3)cc1 the results were LGR2 antag 6.
CO[C@@H]1CC[C@@H]2CCOc3c(C#N)cccc3C(=O)N(C)C[C@H](c3ccccc3)CC(=O)N(C)C[C@H]1O2 was read as LGR2 antag -5.
`COc1ccc(Br)c(Cn2c(C)c(C(=O)NCc3ccc4c(c3)OCCO4)sc2=O)c1` gave LGR2 antag -2, TWEAK-Fn14 inh -3 and TROY NFkB inh 31.
COc1cc(OC)cc(-c2cc3nc(C)c(CCC(=O)NC(C)CCc4ccco4)c(C)n3n2)c1 (stereo not given) was read as TRPM1 prom inh -4, LMP1 NFkB inh 10, TWEAK-Fn14 inh 8 and TROY NFkB inh 1.
`COc1ccc(NC(=O)COC(=O)c2c3c(nc4ccccc24)CCCC3)cc1` gave TRPM1 prom inh 4, LMP1 NFkB inh 7, TWEAK-Fn14 inh 59* and TROY NFkB inh 42.
For O=S(=O)(N[C@@H]1CC[C@H](CCn2cc(-c3ccccn3)nn2)O[C@@H]1CO)c1cccc(F)c1 the results were LGR2 antag 4.
`COc1ccc2cc3[n+](cc2c1O)CCc1cc2c(cc1-3)OCO2` gave LGR2 antag 13, TWEAK-Fn14 inh 9 and TROY NFkB inh -5.
`COc1ccc(S(=O)(=O)N2CCN(CC(=O)Nc3ccc(C)c(F)c3)CC2)cc1` gave LGR2 antag 5, TRPM1 prom inh 8, LMP1 NFkB inh 50*, TWEAK-Fn14 inh -7, MITF TRPM1 HTS -6 and TROY NFkB inh -3.
COc1ccc(NC(=O)/C=C/c2ccco2)cn1 was read as LGR2 antag -10, TRPM1 prom inh -112, LMP1 NFkB inh -11, TWEAK-Fn14 inh -26, MITF TRPM1 HTS 118* and TROY NFkB inh -50.
`Nc1nc(CSC(=S)N2CCOCC2)nc(Nc2ccccc2)n1` gave LGR2 antag -33, TRPM1 prom inh -112, LMP1 NFkB inh -8, TWEAK-Fn14 inh -1, MITF TRPM1 HTS 118* and TROY NFkB inh -71.
For O=C1C(=O)c2c(ccc3ccccc23)-c2ccccc21 the results were LGR2 antag 15, TRPM1 prom inh 98*, LMP1 NFkB inh 59*, TWEAK-Fn14 inh 101*, MITF TRPM1 HTS -96 and TROY NFkB inh 43.
Cc1nc2c(o1)C(=O)c1ccccc1C2=Nc1ccccc1 was read as LGR2 antag 16, TRPM1 prom inh 94*, LMP1 NFkB inh 87*, TWEAK-Fn14 inh 95*, MITF TRPM1 HTS -94 and TROY NFkB inh 10.
`Oc1c(N=NC(=S)Nc2ccccc2F)c2ccccc2n1Cc1ccc(Cl)cc1` gave LGR2 antag 16, TRPM1 prom inh 16, LMP1 NFkB inh 39, TWEAK-Fn14 inh 6, MITF TRPM1 HTS -12 and TROY NFkB inh 22.
